The subject of the assay is RARb:RXRa (NR concentration 270 nM, RXRa partner concentration 90 nM). Kind of assay: PBM binding z-score (relative to random genomic background probes); higher = stronger binding; sequences stand for … in GC…GCGATTGACAGCGTAGAATGAAGG
The gist of the method: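 Regression normalization was applied to scanned fluorescence from custom Agilent 4×180K protein-binding microarrays. Before scanning, arrays were incubated 1 h with ligand-free nuclear receptor dimers, and binding was detected with antibodies against each partner (one per run). Binding z-scores use the random background probes as reference.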
CCCACTGGGGCATAAGGTTACCATAAGCCAGCCC gave a PBM binding z-score of 1.46. For GCTTACGGGTCAAACGTTATAGCATGAATAGAAT the value was 3.76; for TCTCGGATGACACGAAGGTCAGAGCTTTCCAGAG, 2.55. The sequence ATCTCTAGGTAAAATTTCAGTGAATCCCGAGGAT had a PBM binding z-score of 0.377. Sequence CATACAGGGTCAGCTAGGCGAGAGTAGGGACGGC showed a PBM binding z-score of 4.04. On to GAAACGAGGGCAAGTTGATAGCAGAGTTTGATGG, for which the PBM binding z-score was 2.48. For GCATATAGGTAATACAAGGTGAAAATCCGATTGT the value was 0.306. In turn, CCTAGTTGGTCAGGAGGTCAGACACCGGATATGA registered a PBM binding z-score of 2.92. CCTTACGGCTCACGAGGTTATAGCACGACGAGCG showed a PBM binding z-score of 0.347. CCTCGGAGGAGAACAGGAGGTCAGAGCTGCCAGA displayed a PBM binding z-score of 1.95. For TAGCCTTGGTCATGCGGGCCAGTATAGTGTCGGC the value was 0.534.

In turn, AGAATGAGTTTACCAAAGATCAGGGAAACGCTTG registered a PBM binding z-score of 0.347. The result for ACTCGGAGGACAAAGGTCTGAGCTACGCCAGTGA reads 1.3. TTACCAAGGGGAAAGGTCGTTGATGCACGCCTTG showed a PBM binding z-score of 1.77. For the sequence CCTACTGGGCCACGAATGGTCATTGATTCAGTGA, the PBM binding z-score worked out at 0.436.

Turning to CGTCAAAGTTCAACTAAGGAAACGTAAAGCACGC, the PBM binding z-score stood at 5.19. For TCTTGTAGATCAAGGAGGTTAAGAAAGCCTGAGT the value was 0.468; for AATACAGGGTCACTAGGACAGAGTAGGTACGAAT, 4.27; for GTTCGGAGGACAAGGTCAGAGCTTTGTCCGTAGA, 3.13.

TGAATGAGGTTAAAGATCAGGTAACGTGGCGTCG had a PBM binding z-score of 2.01. AATACAGGGTCACTAGGCCAGATTAGGTACGAAT displayed a PBM binding z-score of 4.09. The result for GCAGACAGGTGTAACGCAGGTAACTCAGGGTGGC reads -0.603.
